The values below come from PubChem BioAssay AID504834 (National Center for Advancing Translational Sciences (NCATS), 2011).

Each structure is given as a SMILES string. The whole screen tested about 320,000 compounds, of which about 22,000 (6.9%) were called active. A call without a number means that no potency is given here. Inconclusive results (about 27%) are left out. The sample holds actives, similar compounds and a random draw of the others, so the mix is not that of the screen. Values without a mark were called inactive. Calls come from the whole dose curve; as a rule, active = well fitted inhibition curve with a large enough effect; inconclusive = small, poorly fitted or top-dose-only effect, or another doubt; inactive = no such curve, though single readings can be large or run the other way.
Potency is the fitted concentration of half-maximal effect.

The nature of this experiment: Primary qHTS for delayed death inhibitors of the malarial parasite plastid, 96 hour incubation. The note with it: P. falciparum luciferase reporter growth; series mostly up to 28.7 µM. A digest of the protocol:
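Plates of compound plus infected erythrocytes (2% hematocrit, 0.05% parasitemia final) incubate 96 hours, 37 C, 5% CO2. Detection reagent added; reduced luminescence from the parasites' luciferase reporter flags inhibition.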
For `Cc1ccc(S(=O)(=O)N/N=C(\c2ccccc2)C2CC2)cc1`, the Potency result is “inactive”.

As for `CCOC(=O)c1c(S(=O)(=O)NCC(=O)Nc2ccc(C)cc2)c(C)n(C)c1C`, the Potency result was “inactive”.

With `Cc1ccc(CSc2ccc(S(=O)(=O)N3CCCCC3)cn2)cc1`, the Potency entry was “inactive”.

Consider `COc1cccc(CNC(=O)c2n[nH]c3ccccc23)c1`, for which the Potency entry is “inactive”.

As to `O=C(CNC(=O)c1ccccc1Br)NNC(=O)c1cccs1`, the Potency result is “inactive”.

Consider `COC(=O)C1=C(c2ccc(F)cc2OCc2ccccc2)C[C@@H]2CC[C@H]1N2C(=O)NCc1ccc2[nH]ccc2c1`, for which the Potency was 5.86 µM (active).

With `COc1cccc(C(=O)NNC(=O)/C=C/c2ccccc2)c1`, the Potency entry is “inactive”.

In the case of `CC(C)Oc1ccc(C(CC(=O)N2CCOCC2)C(C)C)cc1` (configuration not stated), the Potency entry is “inactive”.

For `COc1ccc(C(CNC(=O)COc2ccc([N+](=O)[O-])cc2)N2CCCCC2)cc1` (configuration not stated), the Potency result was “inactive”.

With `CCN(CC)c1nc(-c2ccccc2)cc(C(F)(F)F)c1C#N`, the Potency result is “inactive”.

On to `CC(C)CNC(=O)C(=O)NCC(c1ccc2c(c1)OCO2)N1CCOCC1` (configuration not stated), for which the Potency result is “inactive”.

For the molecule `CCOC(=O)N1CCN(C(=O)COc2ccc3oc4c(c3c2)CCCC4)CC1`, the Potency entry is “inactive”.

Turning to `COC(=O)C1=C(c2ccc(F)cc2F)C[C@@H]2CC[C@H]1N2C(=O)NC1CC1`, the Potency entry is “inactive”.

Consider `COc1cccc(CC(=O)Nc2ccc(-c3csc(C)n3)cc2)c1`, for which the Potency result was “inactive”.

Regarding `Cc1cc(S(=O)(=O)N2CCOCC2)ccc1OCC(=O)Nc1cccc(C(F)(F)F)c1`, the Potency result is “inactive”.

As for `O=C(COc1ccccc1Cl)N1CCCCCCC1`, the Potency entry is “inactive”.

`CCN(Cc1ccncc1)C(=O)CCc1ccccc1`: the Potency was 13.1 µM (active).

`CSc1ccc(CNC(=O)c2ccc(NC(=O)C3=CSCCO3)cc2)cc1`: the Potency is 7.38 µM (active).

Turning to `O=C(COc1ccc(Cl)cc1)Nc1ccc2c(c1)OCO2`, the Potency entry was “inactive”.

For the molecule `CCc1ccccc1NC(=O)NCCN1CCCCC1`, the Potency entry was “inactive”.

With `O=C(COC(=O)c1ccccc1Br)Nc1nnc(-c2ccccc2)o1`, the Potency result is “inactive”.

Turning to `CCN(CC)c1ccc(NC(=O)CN2CCN(c3ccccn3)CC2)cc1`, the Potency entry is “inactive”.

Turning to `CCCCN1CCNC1=S`, the Potency entry was “inactive”.

Take `Cc1ccc(NC(=O)COc2ccc(-n3ccnc3)cc2)cc1Cl`: the Potency was 2.94 µM (active).

Turning to `CCN(CC)CCNC(=O)c1cc(S(C)(=O)=O)ccc1OC`, the Potency entry was “inactive”.

`C=C(C)COc1ccc(-c2n[nH]c(C)c2-c2ccccc2OC)c(O)c1`: the Potency was 11.7 µM (active).

With `CCOC(=O)C1=C(C)NC(SC)=NC1c1ccccc1` (configuration not stated), the Potency result is “inactive”.

Regarding `CCOC(=O)c1sc(NC(=O)c2ccncc2)nc1C`, the Potency is 9.28 µM (active).

For the molecule `CCc1nc2nc(C)c(NS(=O)(=O)c3ccc4c(c3)CCCC4)c(=O)n2[nH]1`, the Potency entry was “inactive”.

With `Cc1cccc(NC(=O)NC(=S)NC(=O)c2ccccc2)c1`, the Potency result is “inactive”.

For `COCCCN1C(=O)c2ccc(C(=O)OCC(=O)NCc3ccccc3OC)cc2C1=O`, the Potency result was “inactive”.

Consider `O=[N+]([O-])c1ccccc1Nc1ccc(O)cc1`, for which the Potency result is “inactive”.

Take `C=CCn1c(SCc2c(C(=O)OC)sc(N)c2C(=O)OC)nnc1-c1ccc(Cl)cc1`: the Potency was 3.29 µM (active).

As to `Cc1ccc(-c2cn(S(=O)(=O)c3cccc([N+](=O)[O-])c3)nc2N)cc1`, the Potency is 6.57 µM (active).

Regarding `Cc1cc(Cl)nc(NC(=O)Nc2cccc(Cl)c2)n1`, the Potency result was “inactive”.

Consider `COc1ccc(-c2onc3ccc(C(C)=O)cc23)cc1`, for which the Potency entry is “inactive”.

Consider `c1ccc2cc3c(NCCN4CCOCC4)ccnc3cc2c1`, for which the Potency is 0.165 µM (active).

On to `COc1ccc(Cl)cc1S(=O)(=O)Nc1cccc(C(=O)O)c1`, for which the Potency was 10.4 µM (active).

`O=[N+]([O-])c1cc(S(=O)(=O)CCCN2CCOCC2)ccc1F`: the Potency was 10.4 µM (active).

For the molecule `O=C(CCNC(=O)C1CCN(S(=O)(=O)c2ccccc2)CC1)NC1CC1`, the Potency result is “inactive”.

For the molecule `COc1ccc(OC)c(NC(=O)C2CCCN2S(=O)(=O)c2cccc3nsnc23)c1` (configuration not stated), the Potency is 13.1 µM (active).

With `CC(=O)NC(=O)c1ccccc1O`, the Potency is 5.36 µM (active).

Take `CSc1ccccc1OCc1cc(C(=O)N(C)CCc2c(C)n[nH]c2C)no1`: the Potency entry is “inactive”.

For `CN(CC(=O)Nc1ccccc1C(F)(F)F)C(=O)Cc1ccccc1F`, the Potency entry was “inactive”.

`OC(CNC1CCCCC1)c1ccccc1` (configuration not stated): the Potency is 9.28 µM (active).

Take `O=S(=O)(c1ccc(Cl)s1)N1CCC2(CC1)OCCO2`: the Potency result was “inactive”.

On to `CCCn1nc(C(=O)NNC(=O)CCOc2ccccc2OCC)c2ccccc2c1=O`, for which the Potency result was “inactive”.

`CCOC(=O)CN1CCC(c2ccccc2)CC1`: the Potency result is “inactive”.

Take `COc1ccc(/C=N/NC(=O)c2ccc(Cl)cc2)cc1COC(C)=O`: the Potency result was “inactive”.

In the case of `c1ccc(C2CCC(N3CCC(N4CCCCC4)CC3)CC2)cc1` (configuration not stated), the Potency is 2.62 µM (active).

Consider `Nc1nnnn1/N=C/c1cccs1`, for which the Potency is 1.85 µM (active).

As to `NS(=O)(=O)c1cccc(NC(=O)CC23CC4CC(CC(Br)(C4)C2)C3)c1`, the Potency entry is “inactive”.

As for `COC(=O)CNS(=O)(=O)c1ccc(OC)cc1`, the Potency result was “inactive”.

In the case of `CCC1(CC)NC(=O)N(CC(=O)OCC(=O)c2cc(C)c(C)cc2C)C1=O`, the Potency entry was “inactive”.

With `O=C(CSc1nnc2n1CCCN2)c1ccccc1`, the Potency entry is “inactive”.

Consider `O=C1CCN(CCCc2ccccc2)CCN1CCO`, for which the Potency result is “inactive”.

With `O=C(CCNS(=O)(=O)c1ccccc1C(F)(F)F)Nc1ccncc1`, the Potency result was “inactive”.

As to `COC(=O)C(O)(c1ccc(NC(=O)c2ccco2)c(OC)c1)C(F)(F)F` (configuration not stated), the activity change, negative = inhibition was 2.22% [at 5.75 µM].

As for `CCOc1ccc(N/C=C/C(=O)c2cc(OC)c(OC)c(OC)c2)cc1`, the Potency result is “inactive”.

For the molecule `CCOC(=O)N1CCN(C(=O)C2CCN(S(=O)(=O)c3cc(Cl)ccc3OCC)CC2)CC1`, the Potency entry is “inactive”.

For `COc1ccc(C(=O)Nc2sc(C)c(C)c2CN2CCOCC2)cc1`, the Potency entry is “inactive”.

On to `Cc1oc2cc(Br)c(O)c(Br)c2c1C(=O)c1ccccc1`, for which the Potency result was “inactive”.

For `COc1ccc(C(CC(=O)Nc2ccc(C)cc2)NC(=O)C(F)(F)F)cc1` (configuration not stated), the Potency entry is “inactive”.

For `O=C(NC1CCCCC1)c1cc(C2CC2)on1`, the Potency entry was “inactive”.

As to `CCC1OC(c2ccc([N+](=O)[O-])cc2)=Nc2ccccc21` (configuration not stated), the Potency result was “inactive”.

As for `O=C(CN1CCCCCC1)Nc1ccc(Br)cc1[N+](=O)[O-]`, the Potency entry is “inactive”.

As to `CCc1noc(C)c1C(=O)Oc1ccc(N(C)S(=O)(=O)c2ccc(C)c(C)c2)cc1`, the Potency result is “inactive”.

`O=C(OCC1OC(Oc2ccc(O)cc2)C(O)C(O)C1O)c1ccccc1` (configuration not stated): the Potency entry was “inactive”.

In the case of `Cc1ccc(C(=O)OCC(=O)Nc2ccc(Cl)cn2)cc1S(=O)(=O)N1CCOCC1`, the Potency result is “inactive”.

On to `Cc1ccc(NC(=O)/C(=C\c2ccccc2)NC(=O)c2ccco2)cc1`, for which the Potency entry was “inactive”.

As for `O=C1c2ccccc2C(O)N1Cc1ccccc1Cl` (configuration not stated), the Potency result was “inactive”.

In the case of `CC(C)(C)NC(=O)C(c1ccco1)N(Cc1ccc2c(c1)OCO2)C(=O)Cn1nnc2ccccc21` (configuration not stated), the Potency is 14.7 µM (active).

As to `CN1CCN(C(=O)C(=O)c2cn(CC(=O)N3CCCC3)c3ccccc23)CC1`, the Potency result was “inactive”.

As to `CC(=O)Nc1ccc(NC(=O)CN2C(=O)COc3ccc(S(=O)(=O)N4CCCCC4)cc32)cc1`, the Potency result is “inactive”.

As for `C/C(=N\NC(=S)NCc1ccccc1)c1ccc(Cl)cc1`, the Potency result is “inactive”.

In the case of `COc1cc(/C=C/CO)cc(OC)c1O[C@@H]1O[C@H](CO)[C@@H](O)[C@H](O)[C@H]1O`, the Potency entry was “inactive”.

Consider `CCCOC1CCCN(C(=O)c2cc(COc3cncc(Cl)c3)on2)C1` (configuration not stated), for which the Potency entry was “inactive”.

Regarding `CC(C)c1nc(SCC(=O)Nc2cccc(C(=O)O)c2)c2c3c(sc2n1)CCCC3`, the Potency result is “inactive”.

`COc1ccc(/C=N\NC(=O)c2sc(N)nc2C)cc1OC`: the Potency result was “inactive”.

Regarding `COc1cnc(-c2ccccn2)nc1Oc1ccc(C(C)(C)C)cc1`, the Potency is 0.329 µM (active).

For the molecule `Cc1ccc(CSc2nsc(C)c2C#N)cc1`, the Potency entry was “inactive”.

`CSC(=S)N/N=C/c1c[nH]c2ccccc12`: the Potency entry was “inactive”.

Regarding `Cc1ccccc1OCC(=O)NNC(=O)c1cc(S(=O)(=O)N(C)C)ccc1N1CCCC1`, the Potency entry is “inactive”.

`Cc1c(C)n(Cc2ccc(Cl)cc2)c2ccc(C(=O)NCCCN3CCOCC3)cc12`: the Potency entry is “inactive”.

As for `CCn1c(SCC(=O)NC2CC2)nnc1-c1ccncc1`, the Potency result was “inactive”.

Take `COC(=O)c1cc(NC(=O)c2ccco2)ccc1N1CCOCC1`: the Potency result was “inactive”.

In the case of `CCC(C(=O)NCc1cccnc1)n1nc(C)c2sc3ccccc3c2c1=O` (configuration not stated), the Potency entry is “inactive”.

As to `O=C(NCCN1CCOCC1)c1cc(Sc2cccc(Cl)c2)nc2ccccc12`, the Potency is 5.22 µM (active).

As to `CC(=O)NC1C(OCc2ccccc2)OC(COC(C)=O)C(OC(C)=O)C1OC(C)=O` (configuration not stated), the Potency result was “inactive”.

For `C=CCOc1ccc(/C=C/C(=O)OCC(=O)NC2CCCCCC2)cc1`, the Potency entry is “inactive”.

Consider `CCOC(=O)c1c(C)[nH]c(C)c1S(=O)(=O)NCCCc1ccco1`, for which the Potency entry is “inactive”.

As for `Cn1cc(S(=O)(=O)Nc2ccc(Cl)cc2Cl)c(=O)n(C)c1=O`, the Potency result was “inactive”.

As for `COc1ccccc1N(CC(=O)Nc1ccccc1C(=O)N1CCCC1)S(C)(=O)=O`, the Potency was 9.28 µM (active).

As for `O=C(C1CCCN(S(=O)(=O)c2ccccc2)C1)N1CCN(c2ccc(F)cc2)CC1` (configuration not stated), the Potency result is “inactive”.

Turning to `O=C(c1c(F)cccc1F)N1CCN(S(=O)(=O)c2ccc3c(c2)OCCO3)CC1`, the Potency result was “inactive”.

As to `CSCCC(NC(=O)COc1ccccc1)C(=O)OCCOc1ccc(F)cc1` (configuration not stated), the Potency entry was “inactive”.

With `O=C(CSc1nnc(CN2CCCC2)n1-c1ccc(F)cc1)c1ccc2c(c1)OCO2`, the Potency entry is “inactive”.

As to `COc1ccc(CNC(=O)COC(=O)CCS(=O)(=O)c2ccc(C)cc2)cc1OC`, the Potency entry is “inactive”.

As to `COc1cccc(/C=N/NC(=O)c2[nH]nc3c2CCc2ccccc2-3)c1O`, the Potency entry was “inactive”.

With `CC(OC(=O)/C=C/c1ccccc1)C(=O)Nc1ccc(C(N)=O)cc1` (configuration not stated), the Potency result was “inactive”.

As for `COc1ccc(-c2cc(=O)oc3cc(OCC(=O)N(C)C4CCS(=O)(=O)C4)ccc23)cc1` (configuration not stated), the Potency entry was “inactive”.

As to `CC(=O)c1c(C)[nH]c(C(=O)COC(=O)CCOc2ccc(C)cc2)c1C`, the Potency entry was “inactive”.

In the case of `COc1ccc(CCNC(=O)COC(=O)C2CCCCC2)cc1`, the Potency entry is “inactive”.

Regarding `Cc1ccc(-n2ncc3c(=O)n(-c4ccc(C)c(C)c4)c(-c4ccco4)nc32)cc1`, the Potency is 9.28 µM (active).

In the case of `COc1ccc(N(CCC(=O)NCCc2ccccc2)S(=O)(=O)c2ccc(C)cc2C)cc1`, the Potency entry was “inactive”.

As for `CSCC[C@H](NC(=O)N1CCn2c1nc1ccccc12)C(=O)NC1CCCCC1`, the Potency result was “inactive”.

With `CCOC(=O)C(O)(c1ccc(N)c(OC)c1)C(F)(F)F` (configuration not stated), the Potency was 2.62 µM (active).
